PubChem BioAssay AID1220 (Sanford-Burnham Center for Chemical Genomics, 2008)
Among all 190,000 compounds or so, about 1,300 (0.68%) were called active. The full list was thinned out, with actives kept by preference. A number with no mark means an inactive call. No stated cut-off is given here; in the data, active means inhibition above about 50%; inactive means the rest.

What follows are molecules tested against Mannose-6-phosphate isomerase (Homo sapiens) (UniProt P34949) (assay: human PMI inhibitors, high substrate, primary screen, biochemical, fluorescence intensity, high mannose 6-phosphate (AID 1220)). Details: recombinant PMI enzyme, coupled fluorescence intensity; at 20 µM; hits give high values.
Chain of Mannose-6-phosphate isomerase (Homo sapiens) (P34949 whole entry, looked up): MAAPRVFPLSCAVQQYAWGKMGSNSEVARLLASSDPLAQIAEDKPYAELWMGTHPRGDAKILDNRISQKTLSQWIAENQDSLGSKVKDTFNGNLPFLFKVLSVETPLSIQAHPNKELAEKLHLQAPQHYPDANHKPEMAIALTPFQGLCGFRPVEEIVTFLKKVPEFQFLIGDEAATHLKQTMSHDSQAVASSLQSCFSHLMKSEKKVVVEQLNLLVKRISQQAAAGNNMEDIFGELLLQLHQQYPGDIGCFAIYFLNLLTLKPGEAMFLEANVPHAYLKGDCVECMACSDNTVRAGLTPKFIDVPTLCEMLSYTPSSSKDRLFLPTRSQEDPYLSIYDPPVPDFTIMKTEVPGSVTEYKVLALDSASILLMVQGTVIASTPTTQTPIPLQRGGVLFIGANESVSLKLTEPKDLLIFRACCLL
Molecule `COc1ccc(N=Cc2sc3ccccc3c2Cl)cc1` has an inhibition of 1.8%. In the case of `O=S(=O)(c1ccc(Cl)cc1)N1CCN(Cc2ccc(O)c3ncccc23)CC1`, the inhibition is reported as 45.3%. In the case of `CCn1c(SCC(=O)N/N=C/C(C)=C/c2ccco2)nnc1-c1ccccc1`, the inhibition is reported as 43.3%. For `Nc1ccccc1C(=O)N(Cc1ccccc1)Cc1ccccc1`, the inhibition was -1.7%. In the case of `O=C(CCc1ccc(S(=O)(=O)NCCc2ccccc2)cc1)Nc1ccc2c(c1)OCCO2`, the inhibition is reported as -3.2%. Molecule `S=C1NCCOCCOCCNC(=S)N2CCOCCOCCN1CCOCCOCC2` has an inhibition of 11.7%. `CCN(C(=O)COc1ccccc1[N+](=O)[O-])C1CCS(=O)(=O)C1` (stereo not drawn) was tested, and the inhibition was -4%. `O=C(/C=C\NCC(=O)c1ccccc1)c1ccc(F)cc1` gave an inhibition of -70.8%. `O=C(Cn1nc(CNc2ccc(Cl)cc2)[n+]2c1CCCCC2)c1ccc(Br)cc1` was tested, and the inhibition was 9.2%. `O=C(CSc1c2c(nc3cc(Cl)ccc13)CCCC2)NCCN1CCOCC1` gave an inhibition of 2.2%. `COCCn1c(C)cc(C(=O)COc2nc3ccccc3nc2C)c1C` was tested, and the inhibition was 8.5%. Molecule `O=C(CCNc1ccc(F)cc1)c1cccc([N+](=O)[O-])c1` has an inhibition of 48.4%. Molecule `O=C(NNc1nc(-c2ccccc2)c2cc(Br)ccc2n1)c1ccc(S(=O)(=O)N2CCCCC2)cc1` has an inhibition of -0.2%. With `COc1cc(/C=C(\C#N)c2nc3ccccc3s2)ccc1OCC(=O)Nc1ccccc1` the inhibition was -0.3%. With `COc1cc(C2C(C#N)=C(N)OC3=C2C(=O)CCC3)c([N+](=O)[O-])cc1OC` (stereo not drawn) the inhibition was 52% (active). Molecule `Cc1nn(C)c(C)c1CS(=O)(=O)c1ccccc1` has an inhibition of 2.6%. With `CCCc1ccc(O)c(N=Cc2cc(Br)cc(OCC)c2O)c1` the inhibition was 53.1% (active). In the case of `Cc1ccc(S(=O)(=O)c2nc(-c3ccco3)oc2SCC(=O)NCC2CCCO2)cc1` (stereo not drawn), the inhibition is reported as 18.4%. `Cc1ccccc1OCCOc1ccccc1C=C(C#N)C#N` gave an inhibition of 16.3%. `Cn1c(=O)c2c(-c3ccc(C(C)(C)C)cc3)n(N3CCOCC3)cc2n(C)c1=O` was tested, and the inhibition was -3.7%. In the case of `COC(=O)C1=C(C)N(Cc2ccco2)C(=O)/C1=C\c1ccc([N+](=O)[O-])cc1`, the inhibition is reported as -22%. With `C=CCOc1c(Cl)cc(CNc2ccc(N(C)C)cc2)cc1OC` the inhibition was 54% (active). `CN(C)/C=N/c1nc(-c2ccc3c(c2)OCO3)cs1` gave an inhibition of 7.4%. `COc1cc2cnncc2cc1OC` showed an inhibition of -4.8%. With `CCN(CC)C(=O)NC1CC2CCCC(C1)N2Cc1ccccc1` (stereo not drawn) the inhibition was -8.6%. With `CC1CCN(C2(O)C(=O)Nc3ccc(Br)cc32)CC1` (stereo not drawn) the inhibition was -1.3%. In the case of `COc1cc(/C=C(\C#N)C(=O)c2c(C)[nH]c3ccccc23)cc(OC)c1OC`, the inhibition is reported as 10.2%. For `COc1ccc(C(=O)CCNc2ccc3c(c2)OCCO3)cc1`, the inhibition was 58% (active). Work on `COc1ccc(C(C#N)N2CCC(c3ccccc3)=N2)cc1OC` (stereo not drawn) yielded an inhibition of -5.6%. Molecule `CC(C)(C)c1ccc(NC(=O)COC(=O)CCN2C(=O)c3cccc([N+](=O)[O-])c3C2=O)cc1` has an inhibition of 3.2%. Molecule `OCc1ccc(O)c2ncccc12` has an inhibition of 28.8%. With `CCC(=O)OCCNc1cc(Sc2nccn2C)c2nonc2c1[N+](=O)[O-]` the inhibition was 50.8% (active). Molecule `COc1ccccc1NC(C)=O` has an inhibition of 9.5%. For `COc1ccc(N2CSC3=C(C#N)C(c4cc(OC)ccc4OC)CC(=O)N3C2)c(OC)c1` (stereo not drawn), the inhibition was 55.5% (active). Molecule `CC(Sc1nnc(NC2CCCCC2)s1)C(=O)Nc1ccc2c(c1)C(=O)c1ccccc1C2=O` (stereo not drawn) has an inhibition of -14.7%. With `CCOC(=O)c1c(-c2ccc(C)o2)csc1N` the inhibition was 51.6% (active). `O=C(NC1CCCCC1)C(c1cc2c(cc1[N+](=O)[O-])OCO2)N1CCCCC1` (stereo not drawn) showed an inhibition of 46.3%. With `Cc1ccc2c(c1)NC(C(C)(C)C)CO2` (stereo not drawn) the inhibition was -5.8%. `O=C(COC(=O)c1sc2cc(F)ccc2c1Cl)Nc1ncc(Cl)cc1Cl` showed an inhibition of 13.4%. In the case of `CC(=O)NC(c1ccc([N+](=O)[O-])cc1)c1c(O)ccc2ccccc12` (stereo not drawn), the inhibition is reported as 34.2%. For `O=C(OCCN1CCOCC1)c1cccs1`, the inhibition was 9%. Molecule `Cc1cc2ccccn2c1C(=O)c1ccc(Cl)c([N+](=O)[O-])c1` has an inhibition of 3.4%. For `COC(=O)c1ccc(NC(=O)Nc2ccccc2F)cc1`, the inhibition was 11%. `O=C(NC(=S)N1CCCCC1)c1cccnc1` was tested, and the inhibition was -1.5%. In the case of `COc1ccc(N2CCN(/C(=N\S(=O)(=O)c3ccc(C)cc3)Nc3nc(C)cc(C)n3)CC2)cc1`, the inhibition is reported as -1.1%. `CCNC1=C(Cl)C(=O)c2ccccc2C1=O` showed an inhibition of 15.6%. `CC1CC(N(C(=O)c2ccco2)c2ccccc2)c2ccccc2N1` (stereo not drawn) was tested, and the inhibition was 17.9%. For `CCCCn1c(=O)[nH]c2nc3cc(N)ccc3nc2c1=O`, the inhibition was 52.5% (active). `O=C(Nc1nccs1)c1ccc(CSc2nnnn2-c2ccccc2)cc1` was tested, and the inhibition was -6.7%. `COc1ccc2c(c1)OC13CCN(C)CC1C2C(C(=O)c1ccc(F)cc1)C(=O)N3` (stereo not drawn) showed an inhibition of -3.5%. `Cc1ccc(/C=C/C(=O)N2CCCN(C(=O)/C=C/c3ccc(C)cc3)CC2)cc1` gave an inhibition of 2.5%. `CS(=O)(=O)N(Cc1ccccc1)c1ccc(C(=O)N2CCOCC2)cc1` gave an inhibition of 11.2%. For `O=C(C/C=N\OCc1ccc(Cl)cc1Cl)Nc1ccccc1`, the inhibition was 15.2%. `CCOC(=O)Cc1csc(SCn2nnc3ccccc3c2=O)n1` gave an inhibition of -0.1%. `CC(C)CCNC(=S)Nc1ccccc1F` showed an inhibition of -14.2%. With `N#C/C(=C\c1ccc(-c2ccccc2[N+](=O)[O-])o1)C(=O)N1CCOCC1` the inhibition was 45.8%. `CSc1sc(C)cc1C1C(C#N)=C(N)N(c2cccnc2)C2=C1C(=O)CC(C)(C)C2` (stereo not drawn) gave an inhibition of 13.9%. Molecule `C=CCc1cccc(/C=N/NC(=O)CNc2ccccc2OC)c1O` has an inhibition of -20.8%. `COc1ccc(CNc2ccc(C)c(C)c2)cc1` showed an inhibition of 9.2%. Work on `c1ccc2c(Nc3ccc4c(c3)OCCO4)c3c(nc2c1)CCC3` yielded an inhibition of 12.8%. `COC(=O)C1=C(C)OC(N)=C(C#N)C1c1ccco1` (stereo not drawn) was tested, and the inhibition was 2.9%. `Cc1ccc(NC(=O)CN2CCN(CCN=CC3=C(O)CC(C)(C)CC3=O)CC2)cc1` was tested, and the inhibition was -3.9%. Molecule `Cc1ccc(-c2nnn(CC(=O)N(CC3CCCO3)C(C(=O)NCC3CCCO3)c3ccc(F)cc3)n2)o1` (stereo not drawn) has an inhibition of 2.7%. For `Cc1cc(O)ccc1Nc1nc(-c2sc(N)nc2C)cs1`, the inhibition was 2%. `O=[N+]([O-])c1cccc(/C=N/NC2=NCCCCC2)c1` gave an inhibition of -4.3%. `CN1C(=O)/C(=C/C=C2\SCCN2C)SC1=S` gave an inhibition of 29.3%. Work on `CCOC(=O)C1=C(c2ccccc2)Nc2ncnn2C1c1cc(OC)ccc1OC` (stereo not drawn) yielded an inhibition of 7.8%. For `CC1CN(C)C(C)C/C1=N\Oc1ccc([N+](=O)[O-])cc1` (stereo not drawn), the inhibition was -6.4%. In the case of `C=CCn1c(SCC(=O)Nc2ccc3c(c2)OCO3)nnc1-c1ccccc1`, the inhibition is reported as 25.6%. In the case of `CN(C)C(=C(C#N)C#N)N1CCN(c2ccc(Cl)c(Cl)c2)CC1`, the inhibition is reported as 6.1%. `O=C(CCN1C(=O)C2C3C=CC(C4CC34)C2C1=O)Oc1ccccc1` (stereo not drawn) gave an inhibition of -3.5%. Molecule `COc1cccc(CNC(=O)CCC2CCCN(C(=O)CCC(F)(F)F)C2)c1` (stereo not drawn) has an inhibition of 7.7%. Molecule `C=CCNC(=S)NNC(=O)c1cccn(Cc2ccc(Cl)cc2Cl)c1=O` has an inhibition of -10.6%. For `O=C(OCC(=O)N1CCCC1)c1ccccc1OCc1ccccc1`, the inhibition was 4.1%. In the case of `CC(C)OCCCNc1ncc2c(n1)CC(c1ccccc1)CC2=O` (stereo not drawn), the inhibition is reported as 53.2% (active). Work on `O=C1CC(=O)C(n2cncn2)C(c2ccc(Cl)cc2Cl)C1` (stereo not drawn) yielded an inhibition of 14.4%. With `CCn1c(C)nc2cc(C(=O)N/N=C/c3ccccc3C)ccc21` the inhibition was -6.4%. `C=CCn1c(C)cc(C)c(C#N)c1=O` was tested, and the inhibition was -6.4%. For `CNc1nc2[nH]c(=O)c3c(c2s1)OC(N)=C(C#N)C3c1ccccc1` (stereo not drawn), the inhibition was 52% (active). In the case of `COc1ccc2c(c1)CCc1sc(NC(=O)c3ccco3)nc1-2`, the inhibition is reported as 60.6% (active). `NC(=O)NNC(=S)Nc1cccc2ccccc12` showed an inhibition of 27.8%. Work on `Cn1c(CN2CCCCC2)nc2cc(NC(=O)c3ccc(F)cc3)ccc21` yielded an inhibition of 10.4%. Molecule `COCCN=c1scc(-c2cc(OC)c(OC)c(OC)c2)n1/N=C/c1c(C)[nH]c2ccccc12` has an inhibition of 13.7%. For `COc1ccc(C(=O)NC(C)c2nnc(SCC(=O)Nc3nc4ccccc4s3)n2C)cc1` (stereo not drawn), the inhibition was 4.8%. `Cc1cccc(NC2=C(NC(=O)c3ccccc3)C(=O)c3ccccc3C2=O)c1` was tested, and the inhibition was 6.2%. `O=C(CN(C(=O)CNC(=O)c1cccs1)c1ccc2c(c1)OCCO2)NC1CCCC1` gave an inhibition of 4.5%. For `O=C1CC(N2CCN(Cc3ccc4c(c3)OCO4)CC2)C(=O)N1CCc1ccccc1` (stereo not drawn), the inhibition was 4.8%. Molecule `CCOC(=O)N1CCC(c2nc(C)sc2C(=O)O)CC1` has an inhibition of 1.2%. `COc1ccc(C(=O)Nc2cc(OC)cc(OC)c2)cc1` was tested, and the inhibition was 10%. In the case of `CCCCOC(=O)C1[C@H]2C(=O)N(CCc3ccccc3)C[C@]23C=C[C@H]1O3` (stereo partly drawn), the inhibition is reported as -0.4%. For `Cc1cccc(NS(=O)(=O)c2cc(C(=O)N3CCOCC3)ccc2Cl)c1`, the inhibition was 6.8%. For `CN(CC#CC1(O)c2ccccc2-c2ccccc21)Cc1ccccc1`, the inhibition was 0.8%. For `C/C(=N\NC(=O)c1nn(C)c(C)c1Br)c1ccc(NC(=O)c2ccccc2F)cc1`, the inhibition was 10.7%. In the case of `CCN(CCO)c1ccc(NC(=S)Nc2cccc(S(=O)(=O)N(C)C)c2)cc1`, the inhibition is reported as 54.1% (active). With `O=C1Nc2c(Br)cc(Br)cc2C1(O)N1CCOCC1` (stereo not drawn) the inhibition was 55.6% (active). `CCOC(=O)N1CCN(C(=O)CSCc2ccc(Br)cc2)CC1` gave an inhibition of 1.1%. For `O=C(NNc1cc(N2CCOCC2)nc(N2CCOCC2)n1)c1ccc([N+](=O)[O-])cc1`, the inhibition was 56.3% (active). `CCN(CC)S(=O)(=O)c1ccc(Cl)c(NC(=O)c2ccc(C#N)cc2)c1` was tested, and the inhibition was -3.1%.
